Holding throughout (test): NCI-60 one-dose screen, 48 h (100 = growth as untreated, 0 = no growth, -100 = all killed)
Holding throughout (conditions): 10 µM unless noted

For assay [1], the system named is T-47D breast.
Assay [2] relates to BT-549 breast.
Assay [3] deals with MDA-MB-435 melanoma.
Assay [4] relates to SW-620 colon.
In assay [5] the test system is MCF7 breast.
The subject of assay [6] is HCT-116 colon.
For assay [7], the system named is HCC-2998 colon.
For assay [8], the system named is KM12 colon.

This is an account of results in PubChem BioAssay (NCI).

This is part of a sample that, as a whole, favours compounds with a hit. Of some 83,000 tested, about 20% had one in any assay.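 Method: cells in 96-well plates; compound added at one concentration; 48 h incubation; percent growth measured; values under 10 scored active.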 Values without a mark were called inactive. Active and inactive are the calls of the source.

Consider `O=C1CN(CCN2CC(=O)NC(=O)C2)CC(=O)N1`, for which the growth is 99.2% in assay [1]; 96.6% in assay [2]; 90.4% in assay [3]; 118% in assay [4]; 104% in assay [5]; 93.6% in assay [6]. The growth in assay [7] was 112%; in assay [8] it was 99.5%.
Consider `CN(C)CCNc1nc2ccccc2c2c(=O)c3ccccc3sc12`, for which the growth was 49% in assay [1]; 74.4% in assay [2]; 8.44% (active) in assay [3]; -54% (active) in assay [4]; -46.9% (active) in assay [5]; -9.31% (active) in assay [6]. In addition, the results for the growth in assay [7] and in assay [8] were -11.3% (active) and 18.5%, respectively.
Regarding `Cc1cccc(CC(=O)c2ccccc2)n1`, the growth was 94.2% in assay [1]; 111% in assay [2]; 99% in assay [3]; 91.3% in assay [4]; 92% in assay [5]; 90.5% in assay [6]. Also, the figures for the growth in assay [7] and in assay [8] were 94.6% and 88.1%, respectively.
For `O=C(c1cc(-c2ccc(Cl)cc2)nc2ccccc12)N1N=C(c2ccccc2)CC1c1cc(-c2ccccc2)nn1-c1ccccc1` (stereo not given), the growth in assay [1] is 75.5%; in assay [2] it was 84.9%; in assay [3], 83.4%; in assay [4], 80.6%; in assay [5], 76.3%; in assay [6] it was 68.1%. The growth is 89.5% in assay [7] and 68.6% in assay [8].
In the case of `CCOC(=O)c1noc2c1CCc1c-2cn(Cc2ccc(OC)cc2)c1-c1cc(OC)c(OC)c(OC)c1`, the growth was 40.9% in assay [1]; 19.6% in assay [2]; -28.1% (active) in assay [3]; 22.9% in assay [4]; 18% in assay [5]; 8.2% (active) in assay [6]. Also, the growth is 39.6% in assay [7] and 21.3% in assay [8].
For the compound `Cc1cn([C@]2(CF)O[C@H](CO)C2C)c(=O)[nH]c1=O` (stereo not given in full), the growth in assay [1] was 119%; in assay [2], 110%; in assay [3], 133%; in assay [4], 98.6%; in assay [5], 120%; in assay [6], 100%. Besides, the growth in assay [7] was 121%; in assay [8], 110%.
Take `CCc1ccc(C2=C/C(=C/c3ccc(Cl)cc3)C(=O)N2CCc2ccc(S(N)(=O)=O)cc2)cc1`: the growth in assay [1] was 0.105% (active); in assay [2], 38%; in assay [3] it was 36.7%; in assay [4], 25.2%; in assay [5], 6.29% (active); in assay [6] it was 13.6%. Also, the growth is 24.8% in assay [7] and 18.8% in assay [8].
As for `CCCCOc1nc2ccc(Cl)cc2cc1/C=C/C(=O)/C=C/c1ccc(Cl)cc1`, the growth is 53.8% in assay [1]; 36.3% in assay [2]; 2.31% (active) in assay [3]; 42.5% in assay [4]; 23% in assay [5]; -29.1% (active) in assay [6]. In addition, the growth was 60.4% in assay [7] and 51.6% in assay [8].
With `O=C(Nc1ccc(Cl)c(Cl)c1)Nc1ccc(Cl)c([N+](=O)[O-])c1`, the growth in assay [1] was -2.12% (active); in assay [2], -9.25% (active); in assay [3] it was 7.8% (active); in assay [4] it was 9.66% (active); in assay [5], 0.367% (active); in assay [6], 1.83% (active). The growth in assay [7] was 2.28% (active); in assay [8], 2.33% (active).
Regarding `CCCCCCCCCCCCCCCCNc1ccccc1`, the growth in assay [1] is 88.6%; in assay [2] it was 71.7%; in assay [3], 111%; in assay [4], 108%; in assay [5] it was 90.1%; in assay [6], 101%. Also, the figures for the growth in assay [7] and in assay [8] were 105% and 88.7%, respectively.
Take `CCC(C)Nc1ccc(N)cc1` (stereo not given): the growth in assay [1] was 16.2%; in assay [2], 31.7%; in assay [3], 12.7%; in assay [4], 29.9%; in assay [5], 3.94% (active); in assay [6] it was -34.8% (active). Besides, the figures for the growth in assay [7] and in assay [8] were 28.4% and 8.28% (active), respectively.
On to `O=C(Nc1cccc(-n2ccc3c(NC(=O)c4ccccc4)nccc32)c1)c1cccc(C(F)(F)F)c1`, for which the growth was 55.8% in assay [1]; -6.35% (active) in assay [2]; 1.38% (active) in assay [3]; 20.2% in assay [4]; 19% in assay [5]; 1.3% (active) in assay [6]. The results for the growth in assay [7] and in assay [8] were 31.8% and -3.3% (active), respectively.
`O=C(Nc1ccc(-n2cc(-c3ccncc3)c(-c3ccc(O)c(Cl)c3)n2)cc1)c1cc(Cl)cc(Cl)c1`: the growth is 49.3% in assay [1]; 25.8% in assay [2]; 21.5% in assay [3]; 33.6% in assay [4]; 33.3% in assay [5]; 17.6% in assay [6]. The results for the growth in assay [7] and in assay [8] were 39.3% and 24.3%, respectively.
For the compound `Nc1ncnc2c1ccn2-c1cccc(NC(=O)c2cccc(C(F)(F)F)c2)c1`, the growth in assay [1] is 59.2%; in assay [2], 89.9%; in assay [3] it was 59%; in assay [4] it was 90.2%; in assay [5] it was 58.6%; in assay [6], 68.5%. The values for the growth in assay [7] and in assay [8] were 98.6% and 54%, respectively.
Consider `C=C(C)[C@@H]1C/C=C(\COC(=O)[C@H](OC(C)=O)C(NC(=O)c2ccccc2)c2ccccc2)CC[C@H]2O[C@]2(C)CC/C=C(\C)CC1` (stereo not given in full), for which the growth in assay [1] is 68.7% [5 µM]; in assay [2], 68.5% [5 µM]; in assay [3] it was 67% [5 µM]; in assay [4], 94.8% [5 µM]; in assay [5], 38.2% [5 µM]; in assay [6] it was 42.7% [5 µM]. The values for the growth in assay [7] and in assay [8] were 75.5% [5 µM] and 69.1% [5 µM], respectively.
For `COc1cc(/C=C/C(=O)c2c(C)n([O-])c3cc(C)c(C)cc3[n+]2=O)cc(OC)c1OC`, the growth is 51.8% in assay [1]; 23% in assay [2]; 45.8% in assay [3]; 50.1% in assay [4]; 11.1% in assay [5]; 42.6% in assay [6]. Also, the figures for the growth in assay [7] and in assay [8] were 85.5% and 69.8%, respectively.
With `C/C(=N/NC(=O)Cn1c2ccccc2c2ccncc21)c1cccs1`, the growth is 96.4% in assay [1]; 104% in assay [2]; 110% in assay [3]; 103% in assay [4]; 102% in assay [5]; 100% in assay [6]. Moreover, the growth was 96.9% in assay [7] and 101% in assay [8].
Turning to `Nc1ncnc2c1c(-c1ccc(Oc3ccccc3)cc1)nn2C[C@H]1SSC[C@H]1O`, the growth is -20.6% (active) in assay [1]; 38.9% in assay [2]; -74.6% (active) in assay [3]; 69.2% in assay [4]; -53.9% (active) in assay [5]; -69.3% (active) in assay [6]. Moreover, the growth in assay [7] is 11.2%; in assay [8], 9.93% (active).
Consider `CN(C)C(=O)Nc1nc2cc(Cl)c(Cl)cc2[nH]1`, for which the growth in assay [1] was 52.5%; in assay [2], 39.5%; in assay [3], -24.5% (active); in assay [4], 29.8%; in assay [5], 15.4%; in assay [6] it was 1.15% (active). Further, the values for the growth in assay [7] and in assay [8] were 14.2% and 1.99% (active), respectively.
For `CCCCNc1cc(C(=O)O)cc(S(N)(=O)=O)c1Oc1ccccc1`, the growth is 103% in assay [1]; 104% in assay [2]; 99.3% in assay [3]; 99.1% in assay [4]; 111% in assay [5]; 110% in assay [6]. The growth in assay [7] was 103%; in assay [8], 107%.
Consider `COc1cccc(C2CC(c3cc(OC)c(OC)c(OC)c3)=NN2)c1` (stereo not given), for which the growth is 78.7% in assay [1]; 93.6% in assay [2]; 11.9% in assay [3]; 51.7% in assay [4]; 51.5% in assay [5]; 66.5% in assay [6]. The growth in assay [7] is 83.2%; in assay [8], 54.7%.
Regarding `CCCCCCCCCCCCCCCC(=O)NS(=O)(=O)OC[C@H]1O[C@@H](n2cnc3c(N)ncnc32)[C@H](O)[C@@H]1O`, the growth in assay [1] is -16.9% (active); in assay [2], -65.2% (active); in assay [3] it was -74.5% (active); in assay [4] it was -39.2% (active); in assay [5], 5.8% (active); in assay [6] it was -25.8% (active). Besides, the figures for the growth in assay [7] and in assay [8] were -85.9% (active) and -39.2% (active), respectively.
Turning to `C#C[C@@]1(O)[C@@H](CO)O[C@@H](n2cc(C(F)(F)F)c3c(N)ncnc32)[C@@H]1O`, the growth was -19.3% (active) in assay [1]; -12.1% (active) in assay [2]; 14.7% in assay [3]; 4.55% (active) in assay [4]; 1.74% (active) in assay [5]; 4.15% (active) in assay [6]. In addition, the growth in assay [7] was 3.76% (active); in assay [8], 6.52% (active).
As for `C=CC(=O)NC(=O)Nc1ccccc1Cl`, the growth in assay [1] was 65.8%; in assay [2], 75.3%; in assay [3], 82.4%; in assay [4] it was 53.6%; in assay [5], 27.1%; in assay [6], 55.5%. In addition, the growth in assay [7] was 110%; in assay [8], 96.4%.
Turning to `CC(=O)N1N=C(CCC(=O)c2nc3ccc([N+](=O)[O-])cc3[nH]2)OC1c1ccc(O)cc1` (stereo not given), the growth was 85.5% in assay [1]; 101% in assay [2]; 105% in assay [3]; 102% in assay [4]; 98.7% in assay [7]; 95.8% in assay [8].
Take `O=C(/C=C/c1ccccc1)Oc1ccc(/C=C/c2cc(OC(=O)/C=C/c3ccccc3)cc(OC(=O)/C=C/c3ccccc3)c2)cc1`: the growth was 81.9% in assay [1]; 102% in assay [2]; 101% in assay [3]; 103% in assay [5]; 96.3% in assay [6]; 104% in assay [7]. In addition, the growth in assay [8] was 103%.
Take `COc1ccc2c(c1)nnc1c3cccnc3[nH]c21`: the growth in assay [1] was 6.14% (active); in assay [2] it was 4.75% (active); in assay [3], 13.8%; in assay [5] it was -43.5% (active); in assay [6] it was -74% (active); in assay [7], 40.6%. In addition, the growth in assay [8] is 30%.
Turning to `CCOC(=O)C(C)(CSSCC(C)(NC(=O)c1ccc2ccccc2c1)C(=O)OCC)NC(=O)c1ccc2ccccc2c1` (stereo not given), the growth is 86.6% in assay [1]; 138% in assay [2]; 96.3% in assay [3]; 92.2% in assay [5]; 47% in assay [6]; 119% in assay [7]. Further, in assay [8], the growth was 107%.
As for `C[C@]12CC[C@@H]3c4ccc(O)c(N)c4CC[C@H]3[C@@H]1CC[C@@H]2O`, the growth in assay [1] is 124%; in assay [2], 99.3%; in assay [3], 108%; in assay [5], 116%; in assay [6], 89.9%; in assay [7] it was 120%. Besides, the growth in assay [8] is 103%.
Consider `O=C1c2ccccc2OC=C(c2ccccc2)N1CCCCNc1ccc(F)cc1`, for which the growth in assay [1] is 36.3%; in assay [2], 59.1%; in assay [3], 108%; in assay [5] it was 85.6%; in assay [6] it was 59.4%; in assay [7], 104%. Also, in assay [8], the growth is 84.4%.
Turning to `NS(=O)(=O)c1ccc(Nc2nc(O)c(/C=C3\C=Nc4ccccc43)s2)cc1`, the growth in assay [1] is 99.3%; in assay [2], 108%; in assay [3] it was 107%; in assay [5] it was 94.2%; in assay [6] it was 92.7%; in assay [7], 116%. Also, the growth in assay [8] is 95.6%.
